Active and inactive are the calls of the source. The calls were made as follows, unless noted: active = hit-call score of the fitted dose curve at least 0.9, where 1 is the maximum; inactive = score below 0.9.
biological target: Peroxisome proliferator-activated receptor gamma (Homo sapiens) (UniProt P37231); assay: OT_PPARg_PPARgSRC1_1440: Odyssey Thera (OT) 24-hour Protein-Complementation Assay for Peroxisome Proliferator-activated Receptor Gamma/ SRC-1 Co-activator (AID 2283388; active = hit-call score of the fitted dose curve at least 0.9, where 1 is the maximum); conditions: not given
Sequence (P37231 whole entry, looked up, the tested form may be a part): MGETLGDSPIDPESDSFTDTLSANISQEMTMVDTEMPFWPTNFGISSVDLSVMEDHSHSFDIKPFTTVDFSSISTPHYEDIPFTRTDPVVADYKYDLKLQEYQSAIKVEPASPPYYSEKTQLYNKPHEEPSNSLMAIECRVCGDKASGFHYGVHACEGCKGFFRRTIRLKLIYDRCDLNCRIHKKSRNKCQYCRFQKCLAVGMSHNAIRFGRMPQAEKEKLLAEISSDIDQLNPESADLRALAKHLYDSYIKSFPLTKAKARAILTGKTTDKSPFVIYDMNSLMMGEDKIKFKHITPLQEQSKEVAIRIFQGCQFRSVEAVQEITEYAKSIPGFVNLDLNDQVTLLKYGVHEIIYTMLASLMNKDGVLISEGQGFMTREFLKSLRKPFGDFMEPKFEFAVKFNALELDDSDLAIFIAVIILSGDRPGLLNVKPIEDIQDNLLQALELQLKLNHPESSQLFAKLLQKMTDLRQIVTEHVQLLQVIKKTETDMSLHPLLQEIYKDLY
Method in brief: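 HEK293T cells transiently transfected with PPARg and SRC-1 fused via (Gly4Ser)2 linker to split Venus YFP fragments (IFP1/IFP2) were dosed 24 h; fixed, Draq5-stained, imaged at 488/635 nm; nuclear/cytoplasmic fluorescence ratio scored versus DMSO baseline, gain-of-signal.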

| Structure (SMILES) | outcome |
| --- | --- |
| O=CCCl | inactive |
| CNC(=O)O/N=C/C(C)(C)S(C)(=O)=O | inactive |
| O=C(NC(=O)c1c(F)cccc1F)Nc1ccc(Cl)cc1 | inactive |

read-out: not listed separately; assay: CEETOX_H295R_OHPREG: CeeTox H295R High-throughput Steroidogenesis Assay for OH-Pregnenolone (OHPREG) (AID 2283434); conditions: actives raise or lower the signal
Method in brief: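 Readout: HPLC-MS/MS of 17alpha-hydroxypregnenolone in medium after 48 h chemical exposure of H295R cells pretreated with forskolin. Values fitted bidirectionally relative to DMSO; chemicals reducing viability to 20–70% were retested after 10-fold dilution.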

| Structure (SMILES) | AC50 | outcome |
| --- | --- | --- |
| CCCSP(=S)(OCC)Oc1ccc(SC)cc1 (centres undefined) | 14 µM (active) |  |
| CCC[CH2][Sn]([Cl])([Cl])[CH2]CCC |  | inactive |
| CC(C)=CC1C(C(=O)OCc2cccc(Oc3ccccc3)c2)C1(C)C (centres undefined) | 25.7 µM (active) |  |

read-out: not listed separately; assay: CEETOX_H295R_OHPROG: CeeTox H295R High-throughput Steroidogenesis Assay for OH-Progesterone (OHPROG) (AID 2283435); conditions: actives raise or lower the signal;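 as to AC50: 17alpha-hydroxyprogesterone secreted into medium measured by HPLC-MS/MS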
Method in brief: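 Medium steroid levels read by LC-MS/MS after 48 h chemical treatment (0.1% DMSO) of human adrenal H295R cells that had been forskolin-primed (10 uM, 48 h). Gain or loss fitted against DMSO; MTT cytotoxicity checked per well.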

| Structure (SMILES) | AC50 | outcome |
| --- | --- | --- |
| CCCSP(=S)(OCC)Oc1ccc(SC)cc1 (centres undefined) | 1.41 µM (active) |  |
| CCC[CH2][Sn]([Cl])([Cl])[CH2]CCC |  | inactive |
| CC(C)=CC1C(C(=O)OCc2cccc(Oc3ccccc3)c2)C1(C)C (centres undefined) | 26.9 µM (active) |  |

Source: PubChem BioAssay (EPA / NIEHS)
